# Publication PMC11062922 (Nature Chemical Biology, 2023)
# Read-outs that look alike come from different tables or passages of the source.
# Assays:
# Set-up in all cases: species or system human, MV4-11 + K-562 + COLO205 + SK-N-BE2 + OVCAR-8
# DYRK1A = details: read-out: apparent Kd, compound concentrations: 100 nM and 1000 nM (sheet 'Samples'), n = 1
# LATS1 = details: read-out: apparent Kd, compound concentrations: 100 nM and 1000 nM (sheet 'Samples'), n = 1
# CDK7 = details: read-out: apparent Kd, compound concentrations: 100 nM and 1000 nM (sheet 'Samples'), n = 1
# CDKL5 = details: read-out: apparent Kd, compound concentrations: 100 nM and 1000 nM (sheet 'Samples'), n = 1
# ERCC2 = details: read-out: apparent Kd; compound concentrations: 100 nM and 1000 nM (sheet 'Samples'), CATDS: 2.1515421316076401E-2; n = 1
# FER = details: read-out: apparent Kd, compound concentrations: 100 nM and 1000 nM (sheet 'Samples'), n = 1
# FLT3 = details: read-out: apparent Kd, compound concentrations: 100 nM and 1000 nM (sheet 'Samples'), n = 1
# MARK4 = details: read-out: apparent Kd, compound concentrations: 100 nM and 1000 nM (sheet 'Samples'), n = 1
# MYLK3 = details: read-out: apparent Kd, compound concentrations: 100 nM and 1000 nM (sheet 'Samples'), n = 1
# PLK4 = details: read-out: apparent Kd, compound concentrations: 100 nM and 1000 nM (sheet 'Samples'), n = 1
# PRKAA1 = details: read-out: apparent Kd, compound concentrations: 100 nM and 1000 nM (sheet 'Samples'), n = 1
# PRKCD = details: read-out: apparent Kd, compound concentrations: 100 nM and 1000 nM (sheet 'Samples'), n = 1
# PRKCQ = details: read-out: apparent Kd, compound concentrations: 100 nM and 1000 nM (sheet 'Samples'), n = 1
# PRKD2 = details: read-out: apparent Kd, n = 1
# PRKD3 = details: read-out: apparent Kd, n = 1
# PTK2B = details: read-out: apparent Kd, compound concentrations: 100 nM and 1000 nM (sheet 'Samples'), n = 1
# PTK2 = details: read-out: apparent Kd, compound concentrations: 100 nM and 1000 nM (sheet 'Samples'), n = 1
# RPS6KA6 = details: read-out: apparent Kd, compound concentrations: 100 nM and 1000 nM (sheet 'Samples'), n = 1
# STK10 = details: read-out: apparent Kd, compound concentrations: 100 nM and 1000 nM (sheet 'Samples'), n = 1
# TNK2 = details: read-out: apparent Kd, compound concentrations: 100 nM and 1000 nM (sheet 'Samples'), n = 1
# [1] = compound concentrations:100 nM and 1000 nM (sheet 'Samples')
smiles,measurement,setting,value
CCn1c(-c2nonc2N)nc2c(C#CC(C)(C)O)nc(OC[C@@H](N)c3ccccc3)cc21 [GSK938890A],potency estimated from few doses,DYRK1A; CATDS: 4.9269048258553202E-2,2060 nM
same,potency estimated from few doses,LATS1; CATDS: 6.3165054409109203E-2,513 nM
O=C1N=C(NCCc2ccc(Cl)cc2)S/C1=C\c1ccc2ncccc2c1 [RO4498479-000],potency estimated from few doses,CDK7; CATDS: 2.4350372788697498E-2,119 nM
same,potency estimated from few doses,CDKL5; CATDS: 8.2845593333633408E-3,909 nM
same,potency estimated from few doses,ERCC2,142 nM
same,potency estimated from few doses,FER; CATDS: 1.93209734431329E-2,166 nM
same,potency estimated from few doses,FLT3; CATDS: 1.0367577324715899E-2,511 nM
same,potency estimated from few doses,LATS1; CATDS: 9.9630845977556094E-3,560 nM
same,potency estimated from few doses,MARK4; CATDS: 9.5723230975851108E-3,617 nM
same,potency estimated from few doses,MYLK3; CATDS: 6.6633165686717103E-3,2040 nM
same,potency estimated from few doses,PLK4; CATDS: 1.52584065926915E-2,242 nM
same,potency estimated from few doses,PRKAA1; CATDS: 1.37789233680672E-2,289 nM
same,potency estimated from few doses,PRKCD; CATDS: 7.1591971083295198E-3,1490 nM
same,potency estimated from few doses,PRKCQ; CATDS: 7.7984631053202198E-3,1100 nM
same,potency estimated from few doses,"PRKD2; compound concentrations: 100 nM and 1000 nM (sheet 'Samples'), CATDS: 8.2429468538409798E-3",923 nM
same,potency estimated from few doses,"PRKD3; compound concentrations: 100 nM and 1000 nM (sheet 'Samples'), CATDS: 8.1476846710640503E-3",956 nM
same,potency estimated from few doses,PTK2B; CATDS: 1.6323674836543501E-2,216 nM
same,potency estimated from few doses,PTK2; CATDS: 1.5270520713179201E-2,242 nM
same,potency estimated from few doses,RPS6KA6; CATDS: 1.4642324519722799E-2,260 nM
same,potency estimated from few doses,STK10; CATDS: 8.8639953478003106E-3,751 nM
same,potency estimated from few doses,TNK2; CATDS: 1.88242032678454E-2,173 nM
Cn1ncc2c(N)ncnc21 [SKF-18267],potency estimated from few doses,CDK7; CATDS: 5.5514862333248096E-3,667 nM
same,potency estimated from few doses,DYRK1A; CATDS: 3.77369052298554E-3,1560 nM
same,potency estimated from few doses,FER; CATDS: 5.4218087868892397E-3,697 nM
same,potency estimated from few doses,FLT3; CATDS: 6.0970372773572496E-3,564 nM
same,potency estimated from few doses,LATS1; CATDS: 3.8471015452543802E-3,1480 nM
same,potency estimated from few doses,MARK4; CATDS: 3.8950662850455102E-3,1430 nM
same,potency estimated from few doses,MYLK3; CATDS: 3.9686163384318402E-3,1360 nM
same,potency estimated from few doses,PLK4; CATDS: 4.9790098691835901E-3,821 nM
same,potency estimated from few doses,PRKCD; CATDS: 3.5352355938645099E-3,1880 nM
same,potency estimated from few doses,PRKCQ; CATDS: 3.4517086035176399E-3,2030 nM
same,potency estimated from few doses,"PRKD2; compound concentrations: 100 nM and 1000 nM (sheet 'Samples'), CATDS: 4.0514258518823199E-3",1290 nM
same,potency estimated from few doses,"PRKD3; compound concentrations: 100 nM and 1000 nM (sheet 'Samples'), CATDS: 4.0252223893410396E-3",1320 nM
same,potency estimated from few doses,PTK2B; CATDS: 7.2672167282142302E-3,423 nM
same,potency estimated from few doses,PTK2; CATDS: 4.9483549300151902E-3,831 nM
same,potency estimated from few doses,RPS6KA6; CATDS: 7.1387563408407901E-3,435 nM
same,potency estimated from few doses,STK10; CATDS: 3.6177977688347301E-3,1760 nM
same,potency estimated from few doses,TNK2; CATDS: 5.8659667131667897E-3,604 nM
CCn1c(-c2nonc2N)nc2c(C#CCN)ncc(OCCCN)c21.O=C(O)C(F)(F)F [GSK561866B],potency estimated from few doses,LATS1; CATDS: 0.187665654048491,38.9 nM
O=C(O)C(F)(F)F.O=C(O)C(F)(F)F.O=c1[nH]ccc2nc(N[C@@H]3CCCNC3)nc(Nc3ccc(S(=O)(=O)N4CCOCC4)cc3)c12.O=c1[nH]ccc2nc(N[C@@H]3CCCNC3)nc(Nc3ccc(S(=O)(=O)N4CCOCC4)cc3)c12 [GSK2177277A],potency estimated from few doses,FER; CATDS: 8.2739447120601401E-3,507 nM
same,potency estimated from few doses,FLT3; CATDS: 9.0751024069003396E-3,370 nM
same,potency estimated from few doses,LATS1; CATDS: 1.48300039917603E-2,99 nM
same,potency estimated from few doses,MARK4; CATDS: 1.7623267984443299E-2,68 nM
same,potency estimated from few doses,MYLK3; CATDS: 7.6821350503620796E-3,670 nM
same,potency estimated from few doses,PLK4; CATDS: 9.3439650172966598E-3,337 nM
same,potency estimated from few doses,PRKAA1; CATDS: 9.2771532951669705E-3,345 nM
same,potency estimated from few doses,PRKCD; CATDS: 1.08121865447726E-2,219 nM
same,potency estimated from few doses,PRKCQ; CATDS: 6.3096913927369299E-3,1710 nM
same,potency estimated from few doses,"PRKD2; compound concentrations: 100 nM and 1000 nM (sheet 'Samples'), CATDS: 1.40829388038229E-2",112 nM
same,potency estimated from few doses,"PRKD3; compound concentrations: 100 nM and 1000 nM (sheet 'Samples'), CATDS: 1.7898299297347601E-2",65.9 nM
same,potency estimated from few doses,PTK2B; CATDS: 2.4807788404782798E-2,35.2 nM
same,potency estimated from few doses,PTK2; CATDS: 7.5985318000446602E-3,700 nM
same,potency estimated from few doses,RPS6KA6; CATDS: 8.3254992837084908E-3,496 nM
same,potency estimated from few doses,STK10; CATDS: 9.0871108796095092E-3,369 nM
CNCC#Cc1c(F)ccc2c1/C(=C/c1[nH]ccc1OC)C(=O)N2.Cl [RO0281601-001],potency estimated from few doses,CDKL5; CATDS: 0.30453752260001898,9.43 nM
same,potency estimated from few doses,FLT3; CATDS: 6.9218069305552701E-2,105 nM
same,potency estimated from few doses,LATS1; CATDS: 3.7561417632614502E-2,394 nM
same,potency estimated from few doses,MARK4; CATDS: 2.40121909495257E-2,1380 nM
same,potency estimated from few doses,MYLK3; CATDS: 6.4458343159200099E-2,121 nM
CN(C)CC(O)COc1ccc(Nc2nccc(-c3cnn4nc(N5CCOCC5)ccc34)n2)cc1 (centres unmarked) [GW767488X],potency estimated from few doses,PRKD2; [1],28.7 nM
same,potency estimated from few doses,PRKD3; [1],44.8 nM
COc1cc(Nc2nccc(-c3cnn4ncccc34)n2)cc(OC)c1 [GW801372X],potency estimated from few doses,CDKL5; CATDS: 4.3388944669180397E-2,141 nM
same,potency estimated from few doses,DYRK1A; CATDS: 3.9916528669642001E-2,170 nM
same,potency estimated from few doses,FLT3; CATDS: 0.110722345436643,22.4 nM
same,potency estimated from few doses,PTK2; CATDS: 2.4454982719063802E-2,604 nM
